Laboratory results from PubChem BioAssay (EPA / NIEHS).
Records with an inconclusive call do not appear. Some structures have more than one record in an assay (separate samples or runs), and their calls can disagree. Active and inactive are the calls of the source. How the source made its calls, unless noted: active means hit-call score of the fitted dose curve at least 0.9, where 1 is the maximum; inactive means score below 0.9.

Legend:
[1] = target: human RAR-related Orphan Receptor gamma (RORg), RORC (gene 6097) (UniProt P51449); assay: ATG_RORg_TRANS: Attagene TRANS-FACTORIAL HepG2 Assay for human RAR-related Orphan Receptor gamma (RORg) (AID 2283011; active means hit-call score of the fitted dose curve at least 0.9, where 1 is the maximum)
Chain of human RAR-related Orphan Receptor gamma (RORg), RORC (gene 6097) (P51449 whole entry, looked up, the tested form may be a part): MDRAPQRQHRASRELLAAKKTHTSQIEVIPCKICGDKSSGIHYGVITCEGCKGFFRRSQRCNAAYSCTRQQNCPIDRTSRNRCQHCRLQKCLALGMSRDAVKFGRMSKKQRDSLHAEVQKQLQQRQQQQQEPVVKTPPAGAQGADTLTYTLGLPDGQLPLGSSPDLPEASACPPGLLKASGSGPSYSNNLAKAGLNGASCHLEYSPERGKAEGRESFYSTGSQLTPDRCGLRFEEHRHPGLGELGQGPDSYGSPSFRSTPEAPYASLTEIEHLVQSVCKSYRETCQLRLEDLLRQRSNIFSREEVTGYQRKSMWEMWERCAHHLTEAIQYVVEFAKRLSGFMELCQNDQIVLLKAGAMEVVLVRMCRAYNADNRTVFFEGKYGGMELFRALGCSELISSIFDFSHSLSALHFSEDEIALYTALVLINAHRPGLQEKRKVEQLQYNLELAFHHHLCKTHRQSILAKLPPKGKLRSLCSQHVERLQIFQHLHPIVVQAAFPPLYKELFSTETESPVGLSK
Outline: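 Activity is scored as increase in GAL4-UAS reporter mRNA over DMSO, detected by fluorescent RT-PCR and capillary electrophoresis in HepG2 cells transiently expressing a RORg-Gal4 chimera, 24 h after dosing.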

[2] = target: human RAR-related Orphan Receptor beta (RORb), RORB (gene 6096) (UniProt Q92753); assay: ATG_RORb_TRANS: Attagene TRANS-FACTORIAL HepG2 Assay for human RAR-related Orphan Receptor beta (RORb) (AID 2283010; active means hit-call score of the fitted dose curve at least 0.9, where 1 is the maximum)
Chain of human RAR-related Orphan Receptor beta (RORb), RORB (gene 6096) (Q92753 whole entry, looked up, the tested form may be a part): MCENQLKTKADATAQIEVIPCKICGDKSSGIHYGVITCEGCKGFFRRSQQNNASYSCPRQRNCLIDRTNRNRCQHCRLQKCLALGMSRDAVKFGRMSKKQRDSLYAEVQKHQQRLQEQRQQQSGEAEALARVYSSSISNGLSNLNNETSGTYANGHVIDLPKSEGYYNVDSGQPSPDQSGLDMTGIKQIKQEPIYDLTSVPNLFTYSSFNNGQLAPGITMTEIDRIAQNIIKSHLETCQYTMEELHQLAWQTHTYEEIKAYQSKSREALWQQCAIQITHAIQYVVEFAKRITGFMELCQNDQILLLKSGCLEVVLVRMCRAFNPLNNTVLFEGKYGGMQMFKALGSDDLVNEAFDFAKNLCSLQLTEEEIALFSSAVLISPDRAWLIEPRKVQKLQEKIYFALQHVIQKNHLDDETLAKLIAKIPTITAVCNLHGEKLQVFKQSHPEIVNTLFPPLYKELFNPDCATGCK
Outline: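 Readout is reporter-gene mRNA induction, detected as fluorescence after RT-PCR and capillary electrophoresis, fitted for gain of signal against DMSO controls. Transiently transfected HepG2 liver cells carrying GAL4-UAS reporter constructs were treated for 24 hours.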

[3] = target: human Retinoid X Receptor beta (RXRb), RXRB (gene 6257) (UniProt P28702); assay: ATG_RXRb_TRANS: Attagene TRANS-FACTORIAL HepG2 Assay for human Retinoid X Receptor beta (RXRb) (AID 2283013; active means hit-call score of the fitted dose curve at least 0.9, where 1 is the maximum)
Chain of human Retinoid X Receptor beta (RXRb), RXRB (gene 6257) (P28702 whole entry, looked up, the tested form may be a part): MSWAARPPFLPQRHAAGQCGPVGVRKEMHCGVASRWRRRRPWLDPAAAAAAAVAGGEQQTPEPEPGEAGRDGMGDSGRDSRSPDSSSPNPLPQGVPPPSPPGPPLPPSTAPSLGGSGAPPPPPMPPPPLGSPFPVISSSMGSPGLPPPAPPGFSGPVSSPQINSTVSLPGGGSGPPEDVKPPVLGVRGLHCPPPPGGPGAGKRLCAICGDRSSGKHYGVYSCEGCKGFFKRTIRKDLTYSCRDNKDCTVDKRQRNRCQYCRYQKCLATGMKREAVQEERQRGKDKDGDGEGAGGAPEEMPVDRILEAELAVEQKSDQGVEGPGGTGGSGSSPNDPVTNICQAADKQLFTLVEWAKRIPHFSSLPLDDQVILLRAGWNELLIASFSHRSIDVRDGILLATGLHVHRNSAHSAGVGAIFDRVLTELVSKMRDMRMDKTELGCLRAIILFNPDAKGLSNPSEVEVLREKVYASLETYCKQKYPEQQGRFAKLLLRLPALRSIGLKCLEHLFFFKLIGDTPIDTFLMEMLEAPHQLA
Outline: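 Transfect HepG2 with GAL4-UAS multi-reporter constructs (chimeric NR-Gal4, TRANS format); dose compound 24 h; isolate RNA, RT-PCR, FAM primer extension, HpaI digest; quantify by capillary electrophoresis; positive direction vs DMSO.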

[4] = target: human Thyroid Receptor alpha (THRa1), THRA (gene 7067) (UniProt P10827); assay: ATG_THRa1_TRANS: Attagene TRANS-FACTORIAL HepG2 Assay for human Thyroid Receptor alpha (THRa1) (AID 2283014; active means hit-call score of the fitted dose curve at least 0.9, where 1 is the maximum)
Chain of human Thyroid Receptor alpha (THRa1), THRA (gene 7067) (P10827 whole entry, looked up, the tested form may be a part): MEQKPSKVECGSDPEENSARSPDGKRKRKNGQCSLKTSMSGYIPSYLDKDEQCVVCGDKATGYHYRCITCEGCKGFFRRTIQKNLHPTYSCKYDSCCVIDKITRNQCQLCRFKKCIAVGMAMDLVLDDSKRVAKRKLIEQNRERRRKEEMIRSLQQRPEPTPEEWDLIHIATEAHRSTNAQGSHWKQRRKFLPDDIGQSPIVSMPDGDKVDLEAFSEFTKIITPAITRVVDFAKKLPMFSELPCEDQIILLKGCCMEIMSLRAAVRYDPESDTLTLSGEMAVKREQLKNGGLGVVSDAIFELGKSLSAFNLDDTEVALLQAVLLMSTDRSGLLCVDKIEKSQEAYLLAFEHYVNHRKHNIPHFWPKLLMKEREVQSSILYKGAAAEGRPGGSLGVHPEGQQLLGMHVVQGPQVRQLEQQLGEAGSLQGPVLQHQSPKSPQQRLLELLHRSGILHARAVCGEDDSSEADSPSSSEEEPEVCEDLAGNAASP
Outline: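 First, HepG2 cells receive multiple GAL4-UAS reporter units and the chimeric receptor. They are then dosed for 24 h, after which RNA is reverse-transcribed, amplified, labelled, HpaI-cut and sized by capillary electrophoresis; gain relative to DMSO is scored.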

[5] = read-out: E-selectin (Homo sapiens) (UniProt P16581); assay: BSK_3C_Eselectin: BioMAP Diversity Plus: 3C Assay for Eselectin Biomarker Activity (AID 2283015); details: primary human endothelial cells (HUVEC); actives raise or lower the signal
Outline: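 Human vascular endothelium from umbilical vein is exposed to test chemicals for 24 h. E-selectin levels are read by ELISA and compared with DMSO controls.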

[6] = read-out: Interleukin-1 alpha (IL1a), IL1A (gene 3552); assay: BSK_BE3C_IL1a: BioMAP Diversity Plus: BE3C Assay for Interleukin-1 alpha (IL1a) Biomarker Activity (AID 2283016); details: primary human bronchial epithelial cells; actives raise or lower the signal
Outline: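 BE3C primary human bronchial epithelium; cpd 24 h; IL-1a by ELISA; bidirectional fit vs DMSO; parallel SRB (0.1% SRB, 10% TCA fix, 560 nm) for cytotoxicity.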

[7] = read-out: Monocyte Chemoattractant Protein-1 (MCP1), CCL2 (gene 6347); assay: BSK_3C_MCP1: BioMAP Diversity Plus: 3C Assay for Monocyte Chemoattractant Protein-1 (MCP1) Biomarker Activity (AID 2283017); details: primary human endothelial cells (HUVEC); actives raise or lower the signal
Outline: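 Endothelial cells from human umbilical vein are dosed with chemical, cultured 24 h, then assayed for MCP-1 by ELISA; both increases and decreases are modelled against DMSO controls.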

[8] = read-out: Monocyte Chemoattractant Protein-1 (MCP1), CCL2 (gene 6347); assay: BSK_4H_MCP1: BioMAP Diversity Plus: 4H Assay for Monocyte Chemoattractant Protein-1 (MCP1) Biomarker Activity (AID 2283018); details: primary human endothelial cells (HUVEC); actives raise or lower the signal
Outline: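 ELISA read-out of MCP-1 from human vascular endothelial primary cells taken at 24 hours after compound exposure. Activity was fitted in both directions relative to DMSO, which served as negative control.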

[9] = read-out: Human Leukocyte Antigen - DR isotype (HLADR), HLA-DRA (gene 3122); assay: BSK_3C_HLADR: BioMAP Diversity Plus: 3C Assay for Human Leukocyte Antigen - DR isotype (HLADR) Biomarker Activity (AID 2283019); details: primary human endothelial cells (HUVEC); actives raise or lower the signal
Outline: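 Endothelial cells from human umbilical vein are treated with test chemical; after 24 h, HLA-DR levels are measured by ELISA. Data are fitted in both directions using DMSO as the baseline.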

[10] = target: Retinoic acid receptor RXR-alpha (Homo sapiens) (UniProt P19793); assay: ATG_RXRa_TRANS: Attagene TRANS-FACTORIAL HepG2 Assay for human Retinoid X Receptor alpha (RXRa) (AID 2283012; active means hit-call score of the fitted dose curve at least 0.9, where 1 is the maximum)
Chain of Retinoic acid receptor RXR-alpha (Homo sapiens) (P19793 whole entry, looked up, the tested form may be a part): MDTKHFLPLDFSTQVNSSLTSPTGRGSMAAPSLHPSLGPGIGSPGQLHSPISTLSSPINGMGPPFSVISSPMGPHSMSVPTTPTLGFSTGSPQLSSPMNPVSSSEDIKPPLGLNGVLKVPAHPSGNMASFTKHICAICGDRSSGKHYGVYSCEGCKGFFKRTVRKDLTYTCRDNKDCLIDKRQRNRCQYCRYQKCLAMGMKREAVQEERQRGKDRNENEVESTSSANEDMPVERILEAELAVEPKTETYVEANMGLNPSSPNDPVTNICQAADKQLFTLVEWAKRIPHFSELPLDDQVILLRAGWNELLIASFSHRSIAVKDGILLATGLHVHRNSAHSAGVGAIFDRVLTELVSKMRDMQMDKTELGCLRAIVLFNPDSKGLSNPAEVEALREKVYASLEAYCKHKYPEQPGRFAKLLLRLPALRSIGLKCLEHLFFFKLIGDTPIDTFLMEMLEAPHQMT
Outline: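 Transient transfection of human HepG2 with multiple GAL4-UAS reporter constructs; 24 h compound exposure; total RNA isolated, reverse-transcribed, PCR-amplified, 6-FAM labelled, HpaI-cut, resolved by capillary electrophoresis. Positive-direction fit versus DMSO.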

Measured: AC50

Chain of E-selectin (Homo sapiens) (P16581 whole entry, looked up): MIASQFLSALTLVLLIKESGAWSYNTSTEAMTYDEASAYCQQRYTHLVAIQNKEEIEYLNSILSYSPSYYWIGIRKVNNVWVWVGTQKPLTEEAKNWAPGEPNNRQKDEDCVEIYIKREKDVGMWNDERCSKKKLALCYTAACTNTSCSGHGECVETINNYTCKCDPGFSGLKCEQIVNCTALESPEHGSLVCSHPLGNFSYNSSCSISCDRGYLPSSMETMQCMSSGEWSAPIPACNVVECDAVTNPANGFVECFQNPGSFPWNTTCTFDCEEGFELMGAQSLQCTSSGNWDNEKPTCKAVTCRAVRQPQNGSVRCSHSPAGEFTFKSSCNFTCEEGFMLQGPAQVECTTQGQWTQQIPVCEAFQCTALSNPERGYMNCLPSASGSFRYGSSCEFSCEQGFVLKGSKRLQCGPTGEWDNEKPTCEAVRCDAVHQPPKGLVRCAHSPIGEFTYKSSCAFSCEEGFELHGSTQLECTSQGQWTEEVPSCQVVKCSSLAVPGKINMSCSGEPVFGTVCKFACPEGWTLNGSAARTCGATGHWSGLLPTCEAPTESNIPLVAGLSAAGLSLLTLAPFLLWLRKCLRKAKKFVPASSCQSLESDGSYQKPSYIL

CCN(CC)C1CCCCC1
inactive: [1]

CN(C)C(=O)Cl
not listed: [1] | [10]
inactive: all other assays above

CC(C)(C)c1ccc(O)cc1
active: [3] 69.3 µM
not listed: [1] | [4] | [5]
inactive: all other assays above

O=S(=O)(F)C(F)(F)C(F)(F)C(F)(F)C(F)(F)C(F)(F)C(F)(F)C(F)(F)C(F)(F)F
not listed: [1] | [3] | [5]
inactive: all other assays above

Cc1cccc(N)c1
not listed: [3] | [10]
inactive: all other assays above

O=C(O)CF
inactive: [2] | [1] | [10] | [3]

CSC(C)(C)C=NO
not listed: [1] | [4]
inactive: all other assays above

Cn1[nH]nnc1=S
inactive: [2] | [10]

CCOC(=O)c1ccccc1N
inactive: [2] | [1] | [4]

NNC(N)=S
inactive: [2] | [1] | [10] | [3]

Nc1ccc(Sc2ccc(N)cc2)cc1
inactive: [2] | [1] | [10] | [3]

O=C(O)C(F)(OC(F)(F)C(F)(F)C(F)(F)F)C(F)(F)F (configuration not stated)
active: [7] 49.3 µM
inactive: [2] | [1] | [10] | [3] | [4] | [5] | [6] | [7] | [8] | [9]

N#Cc1c(-c2ccc(Cl)cc2)[nH]c(C(F)(F)F)c1Br
active: [6] 7.11 µM | [7] 0.169 µM | [8] 0.14 µM | [9] 0.324 µM
not listed: [1]
inactive: all other assays above

CC(Cl)(Cl)C(=O)O
not listed: [2] | [3] | [5]
inactive: all other assays above

CCCCOCCOP(=O)(OCCOCCCC)OCCOCCCC
inactive: [1] | [3] | [6] | [8]
active: [3] 24.8 µM | [7] 3.97 µM | [9] 12.8 µM

O=NN1CCCC1
inactive: [1] | [4]

CCCN(CCC)c1c([N+](=O)[O-])cc(C(C)C)cc1[N+](=O)[O-]
active: [3] 17.9 µM | [7] 32 µM | [8] 20 µM | [9] 28.5 µM
inactive: [10] | [4] | [5] | [6]

CC(=O)CCc1ccc2c(c1)OCO2
inactive: [10] | [3]

CCCCc1ccc(O)cc1
inactive: [10]
active: [3] 64.2 µM

COP(N)(=S)OC
not listed: [2] | [4]
inactive: all other assays above

c1cc2c3c(cccc3c1)CC2
not listed: [2] | [5] | [10]
inactive: all other assays above

CCCCN(CC)C(=O)SCCC
inactive: [1]
active: [3] 59.1 µM

NC(=O)C(F)(F)C(F)(F)F
not listed: [2] | [3]
inactive: all other assays above

OCC1CO1 (configuration not stated)
inactive: [1] | [4] | [6] | [7] | [8] | [9]

CCNc1nc(Cl)nc(NC(C)(C)C)n1
active: [3] 49.1 µM
not listed: [2]
inactive: all other assays above

Cc1c([N+](=O)[O-])cc2c(c1[N+](=O)[O-])C(C)(C)CC2(C)C
active: [10] 8.24 µM | [3] 1.37 µM | [9] 11.9 µM
not listed: [1] | [2]
inactive: all other assays above

C=CC(=O)OCC(CC)(COC(=O)C=C)COC(=O)C=C
inactive: [10] | [3] | [4]
active: [5] 2.37 µM | [6] 5.88 µM | [7] 2.66 µM | [8] 1.9 µM | [9] 1.38 µM

CC1=C(C(=O)Nc2ccccc2)S(=O)(=O)CCO1
inactive: [10]

FC(F)(F)c1ccc(Cl)cc1
inactive: [10]

c1ccc(OP(Oc2ccccc2)Oc2ccccc2)cc1
inactive: [1] | [6] | [7] | [8] | [9]
